Screening data as filed in PubChem BioAssay.
MEKK3 PB1 HTS = modulators of MEKK3-MEK5 PB1 binding, primary screen, biochemical, wildtype MEKK3, multiplex bead flow cytometry, Alexa488-MEK5; AID 1529, 2009; bead-based flow cytometry, Alexa488-MEK5 binding to MEKK3; actives lie on both sides; 0 = blocked by unlabeled MEK5, 100 = vehicle; 1.4% of 290,000 active; Mitogen-activated protein kinase kinase kinase 3 (Homo sapiens), Q99759; binding response (% of control), % at 10 µM;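 active = binding response more than 3 SD above or below the average of its plate-row segment, actives on both sides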;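 note: Alexa488 bead fluorescence after subtracting the streptavidin-only scavenger bead signal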
ANO1 activ = TMEM16A chloride channel activators or potentiators, primary screen, cell-based, HTS. 0.3% of 340,000 active. HEK293 TMEM16A/YFP-H148Q/I152L, iodide quench fluorescence; active compounds read low. Anoctamin-1 (Mus musculus), Q8BHY3. B-score at 10 µM;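 active = fluorescence-ratio B-score plate-corrected deviation score at least 3 library SD below zero, with starting fluorescence score within 5 deviations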;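 note: channel opened by trigger with iodide after compound preincubation; score built on the fluorescence ratio of max minus min over baseline; more negative score means more quench and so TMEM16A activation or potentiation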
Target sequence (Q8BHY3 whole entry, looked up): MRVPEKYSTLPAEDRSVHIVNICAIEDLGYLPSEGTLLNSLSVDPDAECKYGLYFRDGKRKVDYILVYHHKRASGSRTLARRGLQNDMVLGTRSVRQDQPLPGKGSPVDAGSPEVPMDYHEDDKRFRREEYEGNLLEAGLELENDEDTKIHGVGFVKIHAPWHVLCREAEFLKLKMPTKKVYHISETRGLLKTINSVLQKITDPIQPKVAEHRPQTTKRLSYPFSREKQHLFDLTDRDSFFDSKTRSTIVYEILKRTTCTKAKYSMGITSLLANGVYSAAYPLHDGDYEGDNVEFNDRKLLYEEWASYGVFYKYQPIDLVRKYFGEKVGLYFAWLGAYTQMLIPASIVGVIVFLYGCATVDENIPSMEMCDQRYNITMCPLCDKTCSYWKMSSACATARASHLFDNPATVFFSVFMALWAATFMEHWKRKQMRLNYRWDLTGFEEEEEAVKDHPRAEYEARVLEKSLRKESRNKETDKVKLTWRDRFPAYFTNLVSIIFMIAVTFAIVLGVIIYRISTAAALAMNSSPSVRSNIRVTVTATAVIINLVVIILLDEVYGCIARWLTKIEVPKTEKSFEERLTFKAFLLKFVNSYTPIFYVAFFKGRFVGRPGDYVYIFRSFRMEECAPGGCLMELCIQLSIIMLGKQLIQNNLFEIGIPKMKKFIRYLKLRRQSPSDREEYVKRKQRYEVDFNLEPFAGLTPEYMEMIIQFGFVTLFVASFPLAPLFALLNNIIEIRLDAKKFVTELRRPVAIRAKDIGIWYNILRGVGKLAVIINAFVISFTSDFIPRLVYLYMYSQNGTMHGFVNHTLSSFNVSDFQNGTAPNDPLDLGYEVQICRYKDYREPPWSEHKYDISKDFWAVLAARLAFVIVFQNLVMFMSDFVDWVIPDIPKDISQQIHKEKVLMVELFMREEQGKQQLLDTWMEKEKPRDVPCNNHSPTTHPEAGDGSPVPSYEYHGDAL
ANO1 block = TMEM16A chloride channel inhibitors, primary screen, cell-based, HTS | Anoctamin-1 (Mus musculus), Q8BHY3 | HEK293 TMEM16A/YFP iodide influx fluorescence, ionomycin | normalized B-score (activity score, 25-100; higher = stronger inhibition) at 10 µM | 1.2% of 310,000 active | AID 588511, 2011;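 active = ratio plate-corrected score three or more library SD toward inhibition, starting fluorescence score within five deviations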;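 note: score derived from kinetic fluorescence span divided by baseline fluorescence per well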
MEKK2 WT-MEK5 = modulators of MEK5 binding to wildtype MEKK2, primary screen, biochemical, multiplex bead flow cytometry, Alexa488-MEK5; Mitogen-activated protein kinase kinase kinase 2 (Homo sapiens), Q9Y2U5; Alexa488-MEK5 binding to MEKK2 WT; actives lie on both sides; binding response (% of control), % at 10 µM; 1.1% of 290,000 active; AID 1531, 2009; in the data active = binding response below about 67% or above about 130%
MEKK2mut PB1 HTS = MEK5 binding signal on mutant MEKK2 PB1, primary screen, biochemical, multiplex bead flow cytometry, Alexa488-MEK5. Alexa488-MEK5 binding to MEKK2 mutant. percent response, % at 10 µM. 0.35% of 290,000 active. AID 1530, 2009; in the data active = percent response above about 24%, passing the limit was not always enough
NTR1 ag = agonists of human NTR1, primary screen, imaging, U2OS cells, beta-arrestin-GFP, high content; Neurotensin receptor type 1 (Homo sapiens), P30989; AID 493036, 2011; activation, % at 20 µM; NTR1-U2OS beta-arrestin-GFP spot imaging, agonist mode; 0.17% of 330,000 active;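 active = activation at or above 40% of the spot to cytoplasm intensity ratio, with at least 20 cells analyzed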;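 note: 0% = DMSO without peptide and 100% = 100 nM NTR1 peptide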
TMEM16A reconf = TMEM16A chloride channel inhibitors, confirmation, cell-based, re-confirmation | 39% of 2,300 active | inhibition, % at 10 µM | AID 652189, 2013 | shares compounds with ANO1 block | HEK293 TMEM16A/YFP-H148Q, iodide quench fluorescence; ionomycin added to raise cell calcium;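 active = mean duplicate percent inhibition, scaled so buffer wells are 0 and the reference blocker 100, over three buffer SD above buffer mean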
TMEM16A Ca cntr = calcium mobilization in TMEM16A/YFP HEK293 cells, confirmation, counter-screen for TMEM16A inhibitor project. shares compounds with ANO1 block. Fluo4 calcium mobilization. calcium response (% of ionomycin), % at 10 µM. 2% of 2,300 active. AID 652231, 2013;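 active = duplicate-averaged calcium signal over 20% of the ionomycin maximum, relative to buffer baseline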;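 note: each well's signal is peak minus trough fluorescence divided by its pre-addition baseline; 0% = buffer wells and 100% = ionomycin wells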
Parental YFP cnt = iodide YFP quench changes in parental YFP-HEK293, counter-screen for TMEM16A inhibitor project, cell-based; shares compounds with ANO1 block; ionomycin; YFP ratio F(max-min)/F0 at 10 µM; 2,300 tested, under 10 active;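 active = yellow fluorescent protein signal ratio exceeding the buffer control mean by over 5 SD of those controls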;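 note: ratio is mean of duplicate wells from kinetic YFP trace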
ClC-1 inh = ClC-1 chloride channel inhibition, selectivity assay for TMEM16A inhibitor project, cell-based, voltage-dependent ClC-1; shares compounds with ANO1 block; CHO ClC-1-YFP, iodide influx fluorescence quench; iodide control reads 0, buffer control 100; ratio percent, % at 10 µM; 2,300 tested, under 10 active; AID 652236, 2013;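 active = duplicate-mean ratio percent above the mean of iodide-only control wells, which defines zero, plus 5 of their SD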;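 note: higher percent means stronger block of ClC-1 iodide influx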
The depositor's hits bear a star; i = inactive; x = no result given. In the library only some 3.4% were active in any assay of this set; here they are far more common.

SMILES	MEKK3 PB1 HTS	ANO1 activ	ANO1 block	MEKK2 WT-MEK5	MEKK2mut PB1 HTS	NTR1 ag	TMEM16A reconf	TMEM16A Ca cntr	Parental YFP cnt	ClC-1 inh
c1ccc2c(c1)[nH]c1c(N3CCSCC3)ncnc12	x	i	25*	x	x	-1	28%*	i	-0.88	-20
COc1ccc(OC)c(S(=O)(=O)Nc2ccc(Oc3ccccc3)cc2)c1	108	i	25*	100	6	6	i	i	-1.1	-13
Cc1onc(-c2ccccc2Cl)c1C(=O)Nc1cccc(-c2cn3cccnc3n2)c1	101	i	25*	99	4	5	i	i	-0.95	-8
CCCCNc1cc(C)nc(NCc2ccccc2)n1	106	i	25*	133	10	16	34%*	22%*	-1.2	-24
Cc1oncc1-c1csc(-c2ccccc2)n1	99	i	100*	86	-6	2	i	i	-0.93	-12
CCOC(=O)/C(=C\c1ccc(Cl)cc1)c1nc2sc(C)c(C)c2c(=O)[nH]1	97	i	25*	98	0	33	19%*	i	-1	-12
O=c1c(Sc2ccccc2)c(C(F)(F)F)[nH]n1-c1ccccc1	106	i	100*	102	4	0	24%*	i	-1	-16
COc1ccc(C)c2sc(=NC(=O)c3cccc(N4C(=O)CCC4=O)c3)n(C)c12	101	i	i	101	0	6	x	x	x	x
O=C(CCNC(=O)c1ccc([N+](=O)[O-])cc1)Nc1cccc(S(=O)(=O)N2CCCCCC2)c1	x	i	x	x	x	2	x	x	x	x
Cn1nc(CC(=O)NCc2ccc(F)cc2)c2ccccc2c1=O	108	i	i	106	6	2	x	x	x	x
COc1ccc(NC(=O)c2ccc3nccnc3c2)cc1	107	i	100*	105	2	0	i	i	-1.1	-5
Cc1nn(C)c(C)c1NC(=S)Nc1ccc(S(=O)(=O)Nc2ncccn2)cc1	103	i	i	98	1	1	x	x	x	x
Cc1cc(=O)[nH]c2c1c(C)nn2C1CCOC(C)(C)C1 (stereo unspecified)	99	i	i	100	2	0	x	x	x	x
CCOC(=O)c1[nH]c2ccc(OC)cc2c1NC(=O)CN1CCSCC1	98	i	100*	99	2	-2	i	i	-0.94	3
Cc1cc(C(=O)NC2CCCc3c2cnn3-c2cccc(C)c2C)no1 (stereo unspecified)	98	i	25*	100	-3	2	i	i	-0.79	-11
Fc1ccc(-c2nnc(CN3CCN(c4ncc(C(F)(F)F)cc4Cl)CC3)o2)cc1	104	i	100*	107	1	0	i	i	-1.1	-19
CCCN1C(=O)/C(=C/c2ccc3c(c2)OCO3)NC1=S	103	i	x	96	0	x	x	x	x	x
CC#CC#Cc1cccc(=O)o1	88	i	i	80	3	x	x	x	x	x
CCn1c(C)c(C2=CCN(S(=O)(=O)c3ccccc3)CC2)c2ccccc21	103	i	i	107	-2	-1	x	x	x	x
O=c1c(Cc2ccc(Cl)cc2)c(O)ccn1Cc1cccc(Cl)c1	100	i	i	98	11	1	x	x	x	x
CC(C)C(C)(C#N)NC(=O)CSc1ncnc2sc(-c3ccccc3)cc12 (stereo unspecified)	99	i	25*	96	-6	5	i	i	-1.1	-4
O=C(Nc1cccc(C(F)(F)F)c1)C(Sc1ncnc2ccccc12)c1ccccc1 (stereo unspecified)	100	i	i	114	21	14	x	x	x	x
CN(C)C(CNC(=O)c1ccco1)c1cccs1 (stereo unspecified)	x	i	i	x	x	0	x	x	x	x
O=C(CCCn1c(=S)[nH]c2ccccc2c1=O)NCCSCc1ccccc1	94	i	i	97	-8	3	x	x	x	x
O=S(=O)(NCc1ccncc1)c1ccc(Br)s1	104	i	100*	102	7	0	i	i	-1.1	-18
SMILES	MEKK3 PB1 HTS	ANO1 activ	ANO1 block	MEKK2 WT-MEK5	MEKK2mut PB1 HTS	NTR1 ag	TMEM16A reconf	TMEM16A Ca cntr	Parental YFP cnt	ClC-1 inh
Cc1cc(=O)oc2cc(OCC(=O)OCC(=O)N(C)C3CCS(=O)(=O)C3)ccc12 (stereo unspecified)	91	i	i	91	-12	0	i	i	-1.1	-22
COc1ccc(S(=O)(=O)NCCSc2ccccc2)cc1OC	99	i	i	97	1	0	x	x	x	x
CCCn1nnc(NC(=O)COc2ccc(C3CCCCC3)cc2)n1	97	i	100*	98	-1	1	44%*	i	-0.98	-9
CCCCn1c(N)c(N(CCOC)C(=O)c2ccc(N3CCCC3=O)cc2)c(=O)[nH]c1=O	x	i	x	x	x	0	x	x	x	x
COCCNC(=S)N/N=C/c1c2ccccc2cc2ccccc12	101	i	i	85	-7	8	30%*	i	-0.6	5
Cn1nc(CC(=O)Nc2ccc(N3CCN(C(=O)OC(C)(C)C)CC3)cc2)c2ccccc2c1=O	x	i	25*	x	x	0	i	i	-1.1	-12
